Data as given in the supplement of paper PMC10849652.
Targets with a hit are over-represented here; the source holds about 7,900 in all. About 0.6% of all pairs of compound and target were hits. A number with no mark means an inactive call.

What was measured:
Assay in all cases: log2 fold change, soluble protein after heating vs DMSO (PISA); higher = thermal stabilisation; K562 cells, 10 uM, 30 min; active = over 0.2 and 3.5 SD of the protein, either way, in both replicates (recomputed)
[1] = compound: C1=CC=C(C=C1)[C@H](COC2=CC3=C(C=C2)NC(=O)N3)NC(=O)C4=CC=CN(C4=O)CC5=CC(=C(C=C5)F)F
Outline: (§1)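 Aliquots of K562 cells (2×10^6 cells/mL) treated with 10 μM compound for 30 min were heated for 3 min over 48°C-58°C. After pooling and extraction in PBS with 0.5% NP-40 at 4°C, soluble protein from a 21,000xg, 90 min spin was quantified by TMTpro 16plex LC-MS/MS with channel sums equalised. Thermal stability is expressed against control samples, from duplicates, as a log2 fold change.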

[2] = compound: CC1=C(SC2=C1C(=N[C@H](C3=NN=C(N32)C)CC(=O)N)C4=CC=C(C=C4)Cl)C
Outline: as §1

[3] = compound: CC1=C2C(=CC=C1)N=C(N(C2=O)C3=CC=CC=C3C)CN4C=NC5=C(N=CN=C54)N
Outline: as §1

[4] = compound: Cc1sc2c(c1C)C(c1ccc(Cl)cc1)=N[C@@H](CC(=O)OC(C)(C)C)c1nnc(C)n1-2
Outline: as §1

[5] = compound: c1ccc([C@@H]2C[C@H]2NC2CCNCC2)cc1
Outline: as §1

Sequence of UniProt Q9H1B7 (Q9H1B7 whole entry, looked up): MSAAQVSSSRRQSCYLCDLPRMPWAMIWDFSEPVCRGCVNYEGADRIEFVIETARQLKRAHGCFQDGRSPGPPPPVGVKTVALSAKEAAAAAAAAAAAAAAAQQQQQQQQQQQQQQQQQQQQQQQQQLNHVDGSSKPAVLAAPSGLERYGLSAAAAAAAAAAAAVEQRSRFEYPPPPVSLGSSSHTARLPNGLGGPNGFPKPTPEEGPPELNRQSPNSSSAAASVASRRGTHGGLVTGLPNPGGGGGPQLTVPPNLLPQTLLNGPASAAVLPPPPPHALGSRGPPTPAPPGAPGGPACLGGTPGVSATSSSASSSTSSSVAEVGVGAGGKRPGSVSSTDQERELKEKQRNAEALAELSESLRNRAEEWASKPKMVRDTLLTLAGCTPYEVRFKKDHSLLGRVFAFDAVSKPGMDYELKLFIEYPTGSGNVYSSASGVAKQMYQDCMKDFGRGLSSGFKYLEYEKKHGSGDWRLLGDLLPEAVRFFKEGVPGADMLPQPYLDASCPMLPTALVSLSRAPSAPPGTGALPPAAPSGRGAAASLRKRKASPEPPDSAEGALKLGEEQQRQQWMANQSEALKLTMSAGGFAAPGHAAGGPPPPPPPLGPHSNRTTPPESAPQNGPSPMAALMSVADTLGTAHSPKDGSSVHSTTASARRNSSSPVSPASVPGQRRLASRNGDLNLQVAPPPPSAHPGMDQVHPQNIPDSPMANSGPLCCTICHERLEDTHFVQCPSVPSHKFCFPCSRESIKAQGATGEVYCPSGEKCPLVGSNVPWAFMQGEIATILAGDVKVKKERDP
Sequence of UniProt Q8IYU8 (Q8IYU8 whole entry, looked up): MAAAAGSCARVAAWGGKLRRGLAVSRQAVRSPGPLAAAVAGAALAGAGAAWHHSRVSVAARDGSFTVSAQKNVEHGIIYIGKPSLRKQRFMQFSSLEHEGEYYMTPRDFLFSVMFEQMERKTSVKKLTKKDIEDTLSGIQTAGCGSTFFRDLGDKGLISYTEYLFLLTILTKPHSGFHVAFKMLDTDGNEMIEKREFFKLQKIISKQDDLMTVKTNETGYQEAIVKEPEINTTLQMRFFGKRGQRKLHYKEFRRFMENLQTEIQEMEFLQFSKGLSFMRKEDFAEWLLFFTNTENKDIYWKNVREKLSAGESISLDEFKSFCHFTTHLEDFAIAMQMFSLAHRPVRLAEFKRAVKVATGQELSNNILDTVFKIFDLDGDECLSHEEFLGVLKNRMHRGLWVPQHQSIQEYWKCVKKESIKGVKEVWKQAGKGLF
Sequence of UniProt O14880 (O14880 whole entry, looked up): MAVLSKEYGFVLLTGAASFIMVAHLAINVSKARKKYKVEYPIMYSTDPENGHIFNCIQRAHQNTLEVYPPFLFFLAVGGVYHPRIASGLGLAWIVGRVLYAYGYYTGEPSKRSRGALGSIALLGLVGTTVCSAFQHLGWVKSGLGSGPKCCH
Sequence of UniProt Q8TBB5 (Q8TBB5 whole entry, looked up): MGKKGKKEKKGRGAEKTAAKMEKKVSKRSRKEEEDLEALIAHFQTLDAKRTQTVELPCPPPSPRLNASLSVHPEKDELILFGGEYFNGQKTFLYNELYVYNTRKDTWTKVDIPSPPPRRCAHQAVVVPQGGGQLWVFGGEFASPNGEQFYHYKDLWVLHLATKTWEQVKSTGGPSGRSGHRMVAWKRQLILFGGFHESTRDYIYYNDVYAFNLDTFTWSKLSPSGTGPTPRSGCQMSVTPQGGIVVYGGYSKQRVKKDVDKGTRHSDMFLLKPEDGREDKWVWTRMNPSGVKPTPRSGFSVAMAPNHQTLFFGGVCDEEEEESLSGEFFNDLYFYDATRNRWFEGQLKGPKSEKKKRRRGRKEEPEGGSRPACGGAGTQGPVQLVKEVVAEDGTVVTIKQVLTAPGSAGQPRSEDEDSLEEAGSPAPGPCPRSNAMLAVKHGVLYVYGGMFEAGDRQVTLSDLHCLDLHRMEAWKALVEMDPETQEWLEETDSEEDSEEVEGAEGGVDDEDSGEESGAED
Sequence of UniProt Q71SY5 (Q71SY5 whole entry, looked up): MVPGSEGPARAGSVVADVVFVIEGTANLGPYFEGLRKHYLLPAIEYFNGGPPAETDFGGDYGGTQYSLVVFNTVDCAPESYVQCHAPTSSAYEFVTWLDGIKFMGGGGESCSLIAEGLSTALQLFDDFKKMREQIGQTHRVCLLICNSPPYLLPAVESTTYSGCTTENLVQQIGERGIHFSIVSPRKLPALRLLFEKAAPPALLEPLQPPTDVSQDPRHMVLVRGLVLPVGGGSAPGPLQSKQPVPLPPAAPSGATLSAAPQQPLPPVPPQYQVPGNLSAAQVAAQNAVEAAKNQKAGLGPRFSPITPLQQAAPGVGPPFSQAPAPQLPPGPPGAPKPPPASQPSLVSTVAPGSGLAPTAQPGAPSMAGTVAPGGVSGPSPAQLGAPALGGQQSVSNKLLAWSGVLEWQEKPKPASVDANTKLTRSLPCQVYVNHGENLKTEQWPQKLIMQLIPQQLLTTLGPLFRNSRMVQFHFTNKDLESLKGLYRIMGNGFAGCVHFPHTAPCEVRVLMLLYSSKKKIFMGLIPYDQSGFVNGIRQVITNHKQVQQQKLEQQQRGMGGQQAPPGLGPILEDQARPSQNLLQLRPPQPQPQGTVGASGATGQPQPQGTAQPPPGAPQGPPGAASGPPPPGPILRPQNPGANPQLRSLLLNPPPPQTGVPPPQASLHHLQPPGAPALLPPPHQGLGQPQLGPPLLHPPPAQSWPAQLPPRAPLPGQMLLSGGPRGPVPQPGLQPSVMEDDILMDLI
Sequence of UniProt P23276 (P23276 whole entry, looked up): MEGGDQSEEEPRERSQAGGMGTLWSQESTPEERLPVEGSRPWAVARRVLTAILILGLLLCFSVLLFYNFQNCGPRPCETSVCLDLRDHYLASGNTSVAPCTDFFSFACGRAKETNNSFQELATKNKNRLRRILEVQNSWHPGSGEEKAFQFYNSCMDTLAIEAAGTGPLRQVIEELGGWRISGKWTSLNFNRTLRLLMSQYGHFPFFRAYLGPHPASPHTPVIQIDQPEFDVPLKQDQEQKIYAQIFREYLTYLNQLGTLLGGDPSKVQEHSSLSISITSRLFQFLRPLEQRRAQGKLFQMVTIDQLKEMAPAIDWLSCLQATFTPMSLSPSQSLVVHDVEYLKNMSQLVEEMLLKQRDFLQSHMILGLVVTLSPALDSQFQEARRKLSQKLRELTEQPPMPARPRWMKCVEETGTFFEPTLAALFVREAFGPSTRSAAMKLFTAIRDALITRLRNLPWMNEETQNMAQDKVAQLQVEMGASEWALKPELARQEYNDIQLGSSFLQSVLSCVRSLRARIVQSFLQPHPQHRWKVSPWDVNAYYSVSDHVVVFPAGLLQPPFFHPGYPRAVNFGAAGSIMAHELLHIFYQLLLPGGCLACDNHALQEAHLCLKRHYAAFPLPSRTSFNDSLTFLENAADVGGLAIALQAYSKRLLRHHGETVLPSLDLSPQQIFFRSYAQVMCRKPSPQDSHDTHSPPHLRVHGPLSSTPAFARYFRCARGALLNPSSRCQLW
Sequence of UniProt Q07666 (Q07666 whole entry, looked up): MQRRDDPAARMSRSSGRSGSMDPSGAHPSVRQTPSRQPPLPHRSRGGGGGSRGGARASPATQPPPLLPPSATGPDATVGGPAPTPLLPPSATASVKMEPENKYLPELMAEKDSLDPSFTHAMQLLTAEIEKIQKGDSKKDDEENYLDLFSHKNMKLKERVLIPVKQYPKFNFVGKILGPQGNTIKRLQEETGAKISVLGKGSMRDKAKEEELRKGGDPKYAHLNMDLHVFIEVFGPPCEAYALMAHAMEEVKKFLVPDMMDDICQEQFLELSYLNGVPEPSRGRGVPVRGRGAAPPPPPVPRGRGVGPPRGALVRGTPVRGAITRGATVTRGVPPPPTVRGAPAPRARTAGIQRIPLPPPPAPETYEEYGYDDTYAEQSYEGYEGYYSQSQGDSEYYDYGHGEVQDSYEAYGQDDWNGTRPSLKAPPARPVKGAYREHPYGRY
Sequence of UniProt P13473 (P13473 whole entry, looked up): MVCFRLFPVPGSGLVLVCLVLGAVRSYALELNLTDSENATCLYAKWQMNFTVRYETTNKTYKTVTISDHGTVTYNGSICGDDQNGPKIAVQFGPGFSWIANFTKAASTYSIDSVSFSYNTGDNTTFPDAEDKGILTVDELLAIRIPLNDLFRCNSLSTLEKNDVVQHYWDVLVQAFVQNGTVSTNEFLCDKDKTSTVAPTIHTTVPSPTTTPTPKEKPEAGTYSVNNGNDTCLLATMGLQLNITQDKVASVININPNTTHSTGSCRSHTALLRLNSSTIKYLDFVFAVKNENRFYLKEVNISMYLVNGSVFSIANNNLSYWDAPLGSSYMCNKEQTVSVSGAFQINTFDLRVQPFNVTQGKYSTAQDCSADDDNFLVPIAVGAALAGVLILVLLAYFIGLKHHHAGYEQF
Sequence of UniProt Q8WWC4 (Q8WWC4 whole entry, looked up): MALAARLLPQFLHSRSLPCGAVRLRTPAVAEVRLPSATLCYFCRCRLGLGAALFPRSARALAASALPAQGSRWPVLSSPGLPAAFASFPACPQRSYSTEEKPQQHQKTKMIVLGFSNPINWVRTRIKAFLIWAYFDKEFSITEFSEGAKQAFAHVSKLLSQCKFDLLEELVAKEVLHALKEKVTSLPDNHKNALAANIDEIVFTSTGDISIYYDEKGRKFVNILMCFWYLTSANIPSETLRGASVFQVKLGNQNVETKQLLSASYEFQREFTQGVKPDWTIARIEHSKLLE
Sequence of UniProt Q8WV07 (Q8WV07 whole entry, looked up): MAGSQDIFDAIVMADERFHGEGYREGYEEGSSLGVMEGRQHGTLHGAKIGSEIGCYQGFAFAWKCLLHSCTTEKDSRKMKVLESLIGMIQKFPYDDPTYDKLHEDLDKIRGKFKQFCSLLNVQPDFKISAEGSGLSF
Sequence of UniProt A4D2B0 (A4D2B0 whole entry, looked up): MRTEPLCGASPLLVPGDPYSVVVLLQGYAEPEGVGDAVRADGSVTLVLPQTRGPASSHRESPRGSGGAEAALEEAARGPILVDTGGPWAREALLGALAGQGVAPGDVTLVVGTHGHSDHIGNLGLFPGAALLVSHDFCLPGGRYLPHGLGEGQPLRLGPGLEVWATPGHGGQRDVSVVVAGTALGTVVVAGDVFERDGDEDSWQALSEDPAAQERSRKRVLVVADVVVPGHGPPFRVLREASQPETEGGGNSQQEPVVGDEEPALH

Row | Target | log2 fold change [1] | log2 fold change [2] | log2 fold change [3] | log2 fold change [4] | log2 fold change [5]
1 | LNPEP (UniProt Q9UIQ6) | 0.066 | 0.061 | 0.001 | -0.016 | 0.046
2 | MGST3 (UniProt O14880) | 0.046 | 0.032 | 0.005 | 0.006 | 0.054
3 | MED25 isoform 3 (UniProt Q71SY5) | -0.12 | 0.06 | -0.14 | -0.128 | -0.257
4 | LMNB2 (UniProt Q03252) | 0.04 | 0.052 | 0.062 | -0.04 | 0.053
5 | MAIP1 (UniProt Q8WWC4) | 0.012 | 0.075 | 0.028 | -0.026 | 0.002
6 | MAP2K1 (UniProt Q02750) | -0.01 | 0.033 | 0.099 | -0.015 | 0
7 | KEL (UniProt P23276) | -0.067 | 0.003 | 0.017 | 0.019 | 0.067
8 | KDM3B (UniProt Q7LBC6) | -0.013 | 0.026 | 0.08 | 0.038 | 0.071
9 | KPNB1 (UniProt Q14974) | -0.035 | -0.018 | -0.024 | 0.001 | -0.021
10 | LTO1 (UniProt Q8WV07) | 0.054 | -0.02 | 0.142 | -0.062 | 0.03
11 | LMBR1 isoform 3 (UniProt Q8WVP7) | -0.194 | 0.147 | -0.134 | -0.349 | 0.078
12 | LSR (UniProt Q86X29) | -0.016 | 0.033 | 0.006 | -0.034 | 0.015
13 | MBLAC1 (UniProt A4D2B0) | -0.019 | 0.067 | -0.064 |  | -0.029
14 | LRPPRC (UniProt P42704) | -0.312 | -0.059 | 0.257 | -0.031 | -0.05
15 | MICU2 (UniProt Q8IYU8) | 0.013 | -0.037 | -0.123 | -0.029 | 0.021
16 | ILRUN (UniProt Q9H6K1) | 0.029 | 0.031 | 0.119 | 0.014 | -0.009
17 | LAMP2 (UniProt P13473) | 0.022 | -0.006 | -0.041 | -0.078 | 0.074
18 | MAP4 (UniProt E7EVA0) | -0.009 | -0.15 | -0.095 | 0.096 | 0.005
19 | KHDRBS1 (UniProt Q07666) | -0.038 | -0.018 | -0.025 | 0.055 | -0.021
20 | MAP2K2 (UniProt P36507) | 0.034 | 0.065 | 0.073 | -0.027 | -0.067
21 | MAP4 (UniProt P27816) | 0.028 | -0.017 | -0.058 | 0.003 | 0.037
22 | IRF2BPL (UniProt Q9H1B7) | -0.051 | 0.027 | 0.001 | -0.067 | -0.043
23 | KLHDC4 (UniProt Q8TBB5) | 0.048 | -0.074 | -0.165 | 0.084 | -0.047
24 | MED8 isoform 2 (UniProt Q96G25) | 0.011 | -0.053 | -0.381 (active) |  | 0.039
25 | IRF3 (UniProt Q14653) | -0.049 | 0.123 | 0.015 | -0.007 | -0.01
